# Compound activity: PubChem BioAssay, National Center for Advancing Translational Sciences (NCATS)
# Compounds with a hit are over-represented: about 9.5% of the library has one in this group of screens.
# Pf growth 48h: inhibits P. falciparum growth in the first generation, 48 h | P. falciparum luciferase growth in erythrocytes, 48 h | Potency, µM (doses to about 28.7 µM), hits mostly inhibitors | 310,000 compounds, 5.9% hits | AID 504832; active means well fitted inhibition curve with a large enough effect; inconclusive means small, poorly fitted or top-dose-only effect, or another doubt; inactive means no such curve, though single readings can be large or run the other way
#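 A one-generation exposure of luciferase-tagged malaria parasites in RPMI 1640/Albumax erythrocyte culture, 37 C and 5% CO2. Inhibition is inferred from decreased luminescence after adding detection reagent.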
# SARS PLP yeast: inhibitors of SARS-CoV papain-like protease in yeast. S. cerevisiae expressing SARS-CoV PLpro, growth rescue. Potency, µM (top dose mostly 32.9 µM), most hits filed as activators. 330,000 compounds, 0.19% hits; further: nearly all actives have a fitted effect of over 55% in size
# Pf growth 96h: P. falciparum growth inhibition at 96 hour, primary screen for plastid delayed-death inhibitors | P. falciparum luciferase reporter growth, 96 h | Potency, µM (top dose mostly 28.7 µM), usual class: inhibitors | 320,000 compounds, 6.9% hits; active means well fitted inhibition curve with a large enough effect; inconclusive means small, poorly fitted or top-dose-only effect, or another doubt; inactive means no such curve, though single readings can be large or run the other way
#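 Compounds incubated with erythrocytes infected by luciferase-expressing P. falciparum (2% hematocrit, 0.05% parasitemia final) for 96 hours, 37 C in 5% CO2. Growth inhibition scored as decreased luciferase luminescence.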
# NS1 function inh: blocks influenza NS1 protein function. Potency, µM (doses to about 46.1 µM). 270,000 compounds, 0.4% hits. AID 2326; further: actives are rising curves; nearly all actives have a fitted effect of over 50% in size
#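 A cell-based growth assay was used: compounds that relieve NS1-induced slow growth of budding yeast raise OD600. Assay medium was yeast nitrogen base with ammonium sulphate and -URA supplement, pH 6.0, with 2% galactose.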
# RE007 growth inh: less growth of the S. pombe RE007 Vpr strain; 360,000 compounds, 0.21% hits; Potency, µM (series often up to 92.2 µM), actives largely listed as inhibitors; S. pombe RE007 Vpr strain, BacTiter-Glo ATP luminescence, 24 h; active means well fitted falling curve with a large enough effect; inconclusive means small, poorly fitted or top-dose-only effect; inactive means no such curve, though single readings can be large or run the other way; further: nearly all actives have a fitted effect of over 50% in size
#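 Fission yeast RE007 carrying one integrated HIV-1 vpr copy, seeded at OD 0.01 in PMG+AL medium with 23 nL pinned compound. Grown 24 h at 30 degrees; viability read by BacTiter-Glo luminescence after 5 min.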
# A number is an active result; n = inactive; u = inconclusive; x = no result given; [ ] = another dose, or the depositor's remark. Unless noted, the call rests on the fitted dose curve.
SMILES,Pf growth 48h,SARS PLP yeast,Pf growth 96h,NS1 function inh,RE007 growth inh
C[C@@H]1CN(CCCn2c3ccccc3c3ccccc32)C[C@H](C)N1,8.5µM,n,5.4µM,x,x
CCOC(=O)c1c(-c2ccccc2)csc1NC(=S)NC,n,n,n,n,n
O=C(C[n+]1ccc(-c2cc(C(=O)Nc3cccc(C(F)(F)F)c3)c3ccccc3n2)cc1)c1cccc([N+](=O)[O-])c1,u,n,3.29µM,x,n
Cc1cccc(Cn2c(=O)c3c(nc4n3CCN4Cc3ccco3)n(C)c2=O)c1,9.28µM,n,5.86µM,n,n
O=C(C[n+]1ccc2ccccc2c1)Nc1cc(C(F)(F)F)ccc1Cl,1.3µM,n,u,n,n
COc1cc(C(=O)NCC2CCCO2)ccc1OCc1ccc(Cl)cc1Cl (configuration not stated),12µM,n,12µM,x,n
CCn1c(SCC(=O)c2cc(C)ccc2C)nc2cc(S(=O)(=O)N3CCOCC3)ccc21,u,n,7.4µM,n,x
Cc1ccc(S(=O)(=O)N2CCOCC2)cc1C(=O)OCC(=O)N1CCCCC1,x,n,x,x,n
O=C(COC(=O)c1cc(Br)ccc1Cl)NC1CCCC1,n,n,n,x,n
O=c1c2ccccc2nc(SCc2ccccc2)n1Cc1ccco1,u,n,n,n,n
CCCCC(=O)NNC(=O)N1c2ccccc2Sc2ccccc21,n[0.00184 µM],n,n,n,u
Cc1cc(C(=O)N/N=C/c2ccc(O)c(O)c2O)c(C)n1-c1ccccc1,12µM,n,n,x,n
CN(CC(=O)Nc1cccc(S(=O)(=O)N(C)c2ccccc2)c1)Cc1cccs1,x,x,x,x,n
COc1ccc(C2CC(=O)c3cnc(N4CCN(Cc5ccccc5)CC4)nc3C2)cc1 (configuration not stated),11.7µM,n,n,n,n
CCOc1ccc(C(=O)N[C@H](C(=O)Nc2cccc(S(=O)(=O)N3CCOCC3)c2)C(C)C)cc1,u,n,u,x,n
CC1(c2ccc(Cl)cc2)NC(=O)N(CN2CCOCC2)C1=O (configuration not stated),n,n,n,n,n
Cc1c(NCc2nc3ccccc3[nH]2)c(=O)n(-c2ccccc2)n1C,n,n,13.1µM,n,n
Cc1ccc(NC(=O)c2c(-c3c(F)cccc3Cl)noc2C)cc1F,9.3µM,n,u,n,n
CCn1c(-c2cc(-c3ccc(OC(C)C)cc3)nc3ccccc23)n[nH]c1=S,x,n,1.5µM,n,n
C=C(C)c1cccc(C(C)(C)NC(=O)NCC2CCCO2)c1 (configuration not stated),7.4µM,n,n,n,n
Cc1oc(-c2ccc(Cl)cc2)nc1CS(=O)CC(=O)NC1CCCCC1 (configuration not stated),n,n,n,u,n
COc1ccc(C(=O)N(C)C2CCCN(Cc3ccccc3F)C2)cc1C (configuration not stated),u,n,5.2µM,n,n
C=CCN=C1N[C@@H](c2ccc(Br)cc2)C(C(=O)OC)=C(C)N1Cc1ccccc1,u,n,u,n,x
Cc1cc(C(=O)N2CCC2(C)C(=O)NCc2cccc3ccccc23)nn1C (configuration not stated),x,x,x,x,n[18.4 µM]
CN(C)[C@@H]1C(=O)C(C(N)=O)=C(O)[C@]2(O)C(=O)C3=C(O)c4c(O)ccc(Cl)c4[C@](C)(O)[C@H]3C[C@@H]12,n,x,u,x,x
SMILES,Pf growth 48h,SARS PLP yeast,Pf growth 96h,NS1 function inh,RE007 growth inh
COc1ccccc1N1CCN(C(=O)c2cc(-c3ccc(F)cc3)[nH]c2C)CC1,13µM,n,n,n,n
Cc1ccccc1OCC(=O)N/N=C/c1ccc([N+](=O)[O-])o1,5.22µM,n,2.08µM,n,n
O=C(COC(=O)c1cccc(Br)c1)NC1CCCCCCC1,x,x,x,x,n
O=S(=O)([N-]c1nc2ccccc2nc1-[n+]1ccc(-c2ccncc2)cc1)c1ccccc1,u,n,u,x,n
Cc1onc(-c2ccccc2)c1C(=O)Nc1ccc2c(C)cc(=O)oc2c1,u,n,u,n,n
Cc1ccc(S(=O)(=O)N2CCN(c3nc(C)nc4sc5c(c34)CCC(C)C5)CC2)cc1 (configuration not stated),u,n,7.38µM,n,x
CCCc1c(C)nc(N2CCN(c3ccccc3F)CC2)[nH]c1=O,n,n,u,n,n
CCc1nnc(NC(=O)CSc2nc(C)cs2)s1,n,n,n,u,n
CN(C)N=Nc1ccc(-c2cn(Cc3ccccc3)cn2)cc1,u,n,4.7µM,n,n
CC(=O)c1ccc(C(C)(C)c2ccc(C(C)=O)s2)s1,u,n,11.7µM,n,n
CC(C)(C)NC(=O)c1ccc(COc2ccc(Cl)cc2Cl)o1,n[0.00184 µM],n,u,n,n
COc1cc(-c2nnc(-c3cc(-c4ccccc4)nc4ccccc34)o2)cc(OC)c1OC,x,x,x,x,n
COC(=O)C[C@@H]1C=C[C@@H](NC(=O)NC2CCCC2)[C@@H](CO)O1,x,x,x,x,n
O=C(CNc1ccc2c(c1)OCO2)N/N=C\c1cn(Cc2ccc(F)cc2)c2ccccc12,u,n,u,13µM,x
Nc1nonc1-n1nnc(C(=O)N/N=C/c2cccc(F)c2)c1-c1ccc2c(c1)OCO2,0.117µM,n,0.0657µM,n,n
COc1cccc(Nc2nnc(SCC3CCCCO3)s2)c1 (configuration not stated),n,n,u,x,n
COc1ccc(CCNC(=O)C(=O)NCC2CCCO2)cc1 (configuration not stated),n,n,4.1µM,n,n
CCOC(=O)c1c(NC(=O)c2cccs2)sc(CC)c1-c1cccs1,x,n,10µM,n,n
COc1ccc(CCN2C(=O)C(Oc3ccccc3C)C2c2ccc3c(c2)OCO3)cc1OC (configuration not stated),11.7µM,n,n,n,n
O=C(NCc1ccccn1)C1CCN(S(=O)(=O)N2CCC3(CC2)OCCO3)CC1,n,n,10µM,n,n
C/C(=N/NC(=O)c1nnn(-c2nonc2N)c1-c1ccccc1)c1ccc2c(c1)OCO2,n,n,n,n,n
Cc1cc(=O)[nH]c(SCC(=O)Nc2cccc(S(=O)(=O)N3CCOCC3)c2)n1,n,n,u,x,n
CCOC(=O)c1c(-c2ccc(F)cc2)csc1NC(=O)CCN1CCOCC1,u,n,u,n,n
Cc1nc2c3ccccc3nc(NNC(=O)CCC(=O)NCCN3CCN(c4ccccc4)CC3)n2n1,n,n,u,n,n
CC(C)(C)Nc1c(-c2ccc(O)cc2)nc2ccc(Cl)cn12,10.4µM,n,n,n,n
COc1ccc(Nc2nc(-c3ccccc3)nc3ccccc23)c(OC)c1,u,n,u,x,n
COC(=O)C1=C(c2ccc(-c3ccccc3)c(F)c2)C[C@@H]2CC[C@H]1N2C(=O)N1CCC(C)CC1,u,n,u,x,n
Cc1ccc(S(=O)(=O)NC(=O)C2(C)CCN2C(=O)Cc2ccc(Cl)cc2Cl)cc1 (configuration not stated),x,x,x,x,n[18.4 µM]
